These results are taken from PubChem BioAssay (NCATS).

Results filed as inconclusive are left out. Where a call stands in place of a potency, no number is given. The source made the active and inactive calls. Unless noted, calls follow the shape of the dose curve; as a rule, active = well fitted curve in the direction sought with a large enough effect; inconclusive = small, poorly fitted or top-dose-only effect, or another doubt; inactive = no such curve, though single readings can be large; an effect the other way counts as inactive or inconclusive.

In assay [1] the target is Mitogen-activated protein kinase 10 (Mus musculus) (UniProt Q61831). The experiment in a line: JNK3 AlphaScreen Assay (AID 530; active = well fitted curve in either direction with a large enough effect, not every such curve was filed as active;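 also: kinase came from lysate of stimulated human HepG2 cells; signal reports phosphorylation of biotinylated GST-cJun 1-79 at Ser73 with 10 µM ATP; series mostly up to about 57 µM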). Put shortly: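 Room-temperature AlphaScreen kinase assay; pre-activated HepG2 lysate as JNK3 source, biotin-GST-cJun(1-79) substrate, 10 uM ATP, compound 15 min preincubation.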
Assay [2] has as its target Cytochrome P450 3A4 (Homo sapiens) (UniProt P08684). The experiment in a line: qHTS Assay for Inhibitors and Substrates of Cytochrome P450 3A4 (AID 884). Also: potency is read from the fitted curve at half-maximal effect; nearly all actives have a fitted effect of over 50% in size. Put shortly: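 20 nM human CYP3A4 with 25 uM Luciferin-PPXE (at KM) in 200 mM KPO4, preincubated 10 min with compound; NADPH regeneration started a 60 min RT reaction. Luciferin detected by luminescence, normalized to 57 uM ketoconazole as full inhibition.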
(Quantitative high-throughput screening tests each substance at several concentrations.)

For assay [3] the target is unchanged. In words: qHTS Assay for Activators of Cytochrome P450 3A4 (AID 885). Also: nearly all actives have a fitted effect of over 65% in size. Put shortly: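 Human CYP3A4 (20 nM) with Luciferin-PPXE at 25 uM (its KM) in 200 mM KPO4; 10 min compound preincubation, then NADPH regeneration and 60 min reaction at RT. Luciferin read by luminescence; normalized to 57 uM ketoconazole full inhibition.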

Sequence of Cytochrome P450 3A4 (Homo sapiens) (P08684 whole entry, looked up): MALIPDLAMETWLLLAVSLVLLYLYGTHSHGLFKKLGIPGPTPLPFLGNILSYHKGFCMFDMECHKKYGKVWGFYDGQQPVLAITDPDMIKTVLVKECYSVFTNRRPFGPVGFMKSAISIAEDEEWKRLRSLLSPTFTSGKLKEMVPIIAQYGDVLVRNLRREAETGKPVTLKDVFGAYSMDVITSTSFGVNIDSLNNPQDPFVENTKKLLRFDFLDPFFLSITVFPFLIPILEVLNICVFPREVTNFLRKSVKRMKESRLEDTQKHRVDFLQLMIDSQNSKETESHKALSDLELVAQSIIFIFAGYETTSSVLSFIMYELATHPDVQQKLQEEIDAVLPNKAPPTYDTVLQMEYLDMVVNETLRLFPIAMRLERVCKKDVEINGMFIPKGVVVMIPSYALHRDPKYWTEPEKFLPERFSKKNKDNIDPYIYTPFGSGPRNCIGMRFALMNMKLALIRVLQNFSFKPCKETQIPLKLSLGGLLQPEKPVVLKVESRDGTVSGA

Regarding `CC1(C(=O)NCCc2c[nH]c3ccccc23)C=CCN1C(=O)c1ccccc1` (centres undefined), in assay [1], the result was inactive. The Potency in assay [2] is 10 µM (active). Moreover, the Potency entry in assay [3] was “inactive”.

Turning to `CCCCCCN(C(=O)CCCCCN1C(=O)NC(c2ccc(-c3ccccc3)cc2)C(C(=O)OCc2ccccc2)=C1C)C(C(=O)NCCCC)c1ccc(OCC(=O)OC)cc1` (centres undefined), the result in assay [1] was inactive. For the same compound, the Potency in assay [2] was 10 µM (active). For the same compound, the Potency result in assay [3] is “inactive”.

For the compound `COC(=O)c1ccc(C(NC(=O)OCc2ccccc2)/C(=C/[C@@H](C)C(=O)NCc2cc(C)on2)c2cccnc2)cc1` (some centres undefined), the outcome in assay [1] was inactive. Besides, the Potency in assay [2] was 1.58 µM (active). Besides, the Potency entry in assay [3] is “inactive”.

As to `COC(=O)N1[C@H](C)C=C[C@]1(Cc1ccccc1)C(=O)NCCCNc1ncc(C(F)(F)F)cc1Cl`, the compound was classed as inactive in assay [1]. Further, the Potency in assay [2] was 6.31 µM (active). The Potency result in assay [3] is “inactive”.

For `CC(=O)N1[C@H](Cc2ccccc2)C=C[C@]1(C)C(=O)NCCN1CCOCC1`, the call in assay [1] was inactive. Also, the Potency in assay [2] was 15.8 µM (active). For the same compound, in assay [3], the Potency entry was “inactive”.

In the case of `COC(=O)c1ccc(C(NC(=O)OCc2ccccc2)/C(=C/[C@@H](C)C(=O)NCc2ccncc2)c2cccnc2)cc1` (some centres undefined), the call in assay [1] was inactive. Further, the Potency in assay [2] was 1.26 µM (active). In assay [3], the Potency entry is “inactive”.

`COC(=O)[C@@H]1CCCN1C(=O)[C@H]1C[C@@H]1[C@H](NC(=O)OCc1ccccc1)c1ccccc1`: the result in assay [1] was inactive. Moreover, the Potency in assay [2] is 10 µM (active). Also, the Potency result in assay [3] was “inactive”.

As for `COC(=O)c1ccc(C(NC(=O)OCc2ccccc2)/C(=C/[C@@H](C)C(=O)Nc2ccc(OC)cc2)c2cccnc2)cc1` (some centres undefined), the outcome in assay [1] was inactive. In assay [2], the Potency is 1 µM (active). The Potency entry in assay [3] was “inactive”.

Take `COC(=O)c1ccc(C(NC(=O)OCc2ccccc2)/C(F)=C/[C@@H](C)C(=O)NCCO)cc1` (some centres undefined): the compound was called inactive in assay [1]. For the same compound, the Potency in assay [2] was 15.8 µM (active). Further, in assay [3], the Potency result is “inactive”.

For the compound `CCC[C@@H]1C[C@@]1(CCC)[C@@H](NC(=O)Oc1ccccc1)c1ccc(C(=O)OC)cc1`, in assay [1], the result was inactive. Also, the Potency in assay [2] was 15.8 µM (active). In addition, the Potency entry in assay [3] was “inactive”.

As to `CCCCCCN(C(=O)CCCCCN1C(=O)NC(c2ccc(Cl)cc2)C(C(=O)OCc2ccccc2)=C1C)C(C(=O)NCCCC)c1ccc(OCC(=O)OC)c(C(=O)OC)c1` (centres undefined), the result in assay [1] was inactive. Besides, in assay [2], the Potency is 3.16 µM (active). For the same compound, the Potency result in assay [3] was “inactive”.

`COC(=O)c1ccc(C(NC(=O)OCc2ccccc2)/C(C)=C/[C@@H](C)C(=O)NC2CCCCC2)cc1` (some centres undefined): the outcome in assay [1] was inactive. In addition, the Potency in assay [2] is 2 µM (active). Also, the Potency entry in assay [3] was “inactive”.

For the compound `COC(=O)[C@H](Cc1ccccc1)NC(=O)[C@]1(C)C[C@H]1[C@H](NC(=O)OCc1ccccc1)c1ccccc1`, the compound was classed as inactive in assay [1]. Further, in assay [2], the Potency was 2 µM (active). In assay [3], the Potency entry was “inactive”.

In the case of `CCCCNC(=O)C(c1ccc(OCC(=O)OC)c(C(=O)OC)c1)N(CCc1ccccn1)C(=O)CCCCCN1C(=O)NC(c2ccc(-c3ccccc3)cc2)C(C(=O)OCc2ccccc2)=C1C` (centres undefined), in assay [1], the call was inactive. Further, the Potency in assay [2] was 7.94 µM (active). The Potency entry in assay [3] is “inactive”.

Regarding `COC(=O)c1ccc(C(NC(=O)OCc2ccccc2)/C(=C/[C@@H](C)C(=O)NCCF)c2cccnc2)cc1` (some centres undefined), the compound was called inactive in assay [1]. Also, the Potency in assay [2] was 6.31 µM (active). Moreover, the Potency entry in assay [3] was “inactive”.

For `COC(=O)[C@H](Cc1ccccc1)NC(=O)[C@@]1(C)C[C@@H]1[C@@H](NC(=O)OCc1ccccc1)c1ccccc1`, in assay [1], the compound was classed as inactive. Further, the Potency in assay [2] was 2 µM (active). For the same compound, the Potency entry in assay [3] was “inactive”.

With `COC(=O)c1ccc(C(NC(=O)OCc2ccccc2)/C(=C/[C@@H](C)C(=O)NCc2ccccc2)c2cccnc2)cc1` (some centres undefined), the result in assay [1] was inactive. Also, the Potency in assay [2] was 3.98 µM (active). Also, the Potency entry in assay [3] was “inactive”.

In the case of `CCCCCCN(C(=O)CCCCCN1C(=O)NC(c2ccc(-c3ccccc3)cc2)C(C(=O)OCc2ccccc2)=C1C)C(C(=O)NCCCC)c1ccc(O)cc1` (centres undefined), the compound was called inactive in assay [1]. The Potency in assay [2] was 10 µM (active). For the same compound, in assay [3], the Potency result is “inactive”.

For `CNC(=O)[C@]1(C)C[C@H]1[C@H](NC(=O)[C@]1(C)C[C@H]1[C@H](NC(=O)[C@]1(C)C[C@H]1[C@H](NC(=O)[C@]1(C)C[C@H]1[C@H](NC(=O)OCc1ccccc1)c1ccccc1)c1ccccc1)c1ccccc1)c1ccccc1`, in assay [1], the outcome was inactive. Further, in assay [2], the Potency was 12.6 µM (active). The Potency result in assay [3] is “inactive”.

`COC(=O)c1ccc(C(NC(=O)OCc2ccccc2)/C(=C/[C@@H](C)C(=O)Nc2ccccc2)c2cccnc2)cc1` (some centres undefined): the compound was classed as inactive in assay [1]. In addition, the Potency in assay [2] is 1.58 µM (active). Moreover, the Potency entry in assay [3] is “inactive”.

Regarding `CCCCCCN(C(=O)CCCCCN1C(=O)NC(c2ccc(C(F)(F)F)cc2)C(C(=O)OCc2ccccc2)=C1C)C(C(=O)NCCCC)c1ccc(OCC(=O)OC)c(C(=O)OC)c1` (centres undefined), the outcome in assay [1] was inactive. In assay [2], the Potency was 3.98 µM (active). For the same compound, the Potency entry in assay [3] was “inactive”.

`C=C(N(C)C)[C@]1(C)C[C@H]1[C@H](NC(=O)CNC(=O)OCc1ccccc1)c1ccccc1`: the outcome in assay [1] was inactive. In addition, the Potency in assay [2] is 7.94 µM (active). Besides, in assay [3], the Potency entry was “inactive”.

Take `COC(=O)c1ccc(C(NC(=O)OCc2ccccc2)/C(F)=C/[C@@H](C)C(=O)NCCc2c[nH]c3ccc(OC)cc23)cc1` (some centres undefined): in assay [1], the call was inactive. Also, the Potency in assay [2] is 1.26 µM (active). Also, the Potency result in assay [3] is “inactive”.

In the case of `CNC(=O)[C@]1(C)C[C@H]1[C@H](NC(=O)[C@]1(C)C[C@H]1[C@H](NC(=O)OCc1ccccc1)c1ccccc1)c1ccccc1`, the result in assay [1] was inactive. Moreover, the Potency in assay [2] was 15.8 µM (active). The Potency result in assay [3] was “inactive”.

`COC(=O)c1ccc(C(NC(=O)OCc2ccccc2)/C(I)=C/[C@@H](C)C(=O)NCc2ccncc2)cc1` (some centres undefined): in assay [1], the outcome was inactive. For the same compound, the Potency in assay [2] is 1.58 µM (active). The Potency result in assay [3] was “inactive”.

In the case of `Cc1ccc(CNC(=O)C2(CC(C)C)C=CCN2C(=O)c2ccccc2)o1` (centres undefined), the compound was called inactive in assay [1]. The Potency in assay [2] is 15.8 µM (active). Further, in assay [3], the Potency entry was “inactive”.

As for `C[C@]1(C(=O)NCCc2c[nH]c3ccccc23)C=C[C@@H](Cc2ccccc2)N1C(=O)c1ccccc1`, the call in assay [1] was inactive. Further, the Potency in assay [2] was 1.58 µM (active). For the same compound, the Potency result in assay [3] was “inactive”.

Turning to `COC(=O)c1ccc(C(NC(=O)OCc2ccccc2)/C(=C/[C@@H](C)C(=O)NCc2ccc(C)o2)c2cccnc2)cc1` (some centres undefined), the result in assay [1] was inactive. Moreover, the Potency in assay [2] is 15.8 µM (active). For the same compound, in assay [3], the Potency entry was “inactive”.
